PubChem BioAssay

target: Torsin-1A-interacting protein 2 (Homo sapiens) (UniProt Q8NFQ8); assay: LULL1 binders on small-molecule microarray, primary screen, cell lysate, human LULL1 lysate, 635/667 nm fluorescence (AID 1092); settings: hLULL1 lysate binding, 635 nm fluorescence, higher = more signal;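 note: probe is lysate of COS7 cells overexpressing human LULL1; score merges per-feature 667 nm fluorescence with signal-to-noise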
Sequence (Q8NFQ8 whole entry, looked up): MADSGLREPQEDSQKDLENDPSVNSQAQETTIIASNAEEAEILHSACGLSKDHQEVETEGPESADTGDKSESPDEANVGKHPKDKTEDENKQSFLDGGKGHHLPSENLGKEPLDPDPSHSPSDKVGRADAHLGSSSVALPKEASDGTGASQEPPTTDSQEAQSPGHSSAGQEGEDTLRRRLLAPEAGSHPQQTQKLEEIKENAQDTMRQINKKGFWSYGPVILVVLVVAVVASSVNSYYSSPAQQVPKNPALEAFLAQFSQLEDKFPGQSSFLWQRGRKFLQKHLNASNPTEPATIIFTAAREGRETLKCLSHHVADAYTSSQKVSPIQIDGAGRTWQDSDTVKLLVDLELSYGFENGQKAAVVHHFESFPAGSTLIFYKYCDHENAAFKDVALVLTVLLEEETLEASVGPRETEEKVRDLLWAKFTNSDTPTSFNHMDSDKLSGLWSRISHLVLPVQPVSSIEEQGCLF

Row | SMILES | composite z-score
1 | O=C1C[C@@H](O)[C@@H](O)[C@@H]2[C@@H]3C(=O)N(Cc4ccccc4)C(=O)[C@@H]3CC[C@@H]12 | 0.824
2 | CCN1C(=O)[C@H]2[C@H]3[C@H](O)[C@H](O)CC(=NOCC(C)C)[C@@H]3CC[C@H]2C1=O | 2.08
3 | COC(=O)CC=C[C@@H](C)[C@@H](C=NOC[C@H]1O[C@H](c2ccccc2)C=C[C@@H]1Oc1ccc(OC)cc1)OC | -0.072
4 | CC(CCN1CCc2nc(-c3ccccc3)c(-c3ccccc3)cc2C1)=NOC[C@@H](O)[C@H]1O[C@@H]2OC(C)(C)O[C@@H]2[C@H]1O | 1.78
5 | O=C(NN=C1C[C@@H](O)[C@@H](O)[C@@H]2[C@@H]3C(=O)N(C4CCCCC4)C(=O)[C@@H]3CC[C@@H]12)OCc1ccccc1 | -0.181
6 | COc1ccc(O[C@H]2C=C[C@@H](c3ccccc3)O[C@@H]2CON=C(C)CCC(=O)OC[C@H]2O[C@H](c3ccccc3)C=C[C@@H]2Oc2ccc(OC)cc2)cc1 | -1.78
